The campaign covered roughly 5,500 compounds. About 2,000 (36%) were called active. Not shown: some 18% with an inconclusive outcome. This is one part of the list. A number with no mark means an inactive call. Cut-off read from the data, not from the text of the source: active = normalized growth mostly below about 0.91 (no sharp cut-off); inconclusive = no clear call, values can overlap the other calls; inactive = mostly above about 0.92.
Test: chemical genetic growth profiling, strain panel (AID 1159580);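 note: tested at 20 µM; growth read once vehicle control cultures reached saturation at 30 °C; 1 = growth at the plate median or of vehicle wells; lower values mean less growth of the strain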
Details: growth OD
[1] = S. cerevisiae deletion strains, locus YAL040C, strain CLN3, active compounds read low
[2] = S. cerevisiae deletion strains, locus YCL061C, strain MRC1 (second series), active compounds read low
[3] = S. cerevisiae deletion strains, locus YDR363W, strain ESC2, active compounds read low
[4] = S. cerevisiae deletion strains, locus YER002W, strain NOP16, active compounds read low
[5] = S. cerevisiae deletion strains, locus YMR263W, strain SAP30, active compounds read low
[6] = S. cerevisiae deletion strains, locus YMR307W, strain GAS1, active compounds read low
[7] = S. cerevisiae deletion strains, locus YNL153C, strain GIM3, active compounds read low
[8] = S. cerevisiae deletion strains, locus YNL175C, strain NOP13, active compounds read low
[9] = S. cerevisiae deletion strains, locus YNL197C, strain WHI3, active compounds read low
[10] = S. cerevisiae deletion strains, locus YNL224C, strain SQS1, active compounds read low
[11] = S. cerevisiae deletion strains, locus YNL322C, strain KRE1, active compounds read low
[12] = S. cerevisiae deletion strains, locus YOR083W, strain WHI5 (second series), active compounds read low
[13] = S. cerevisiae deletion strains, locus YDR150W, strain NUM1, active compounds read low
[14] = S. cerevisiae deletion strains, locus YGR078C, strain PAC10, active compounds read low
[15] = S. cerevisiae deletion strains, locus YPL055C, strain LGE1, active compounds read low
[16] = S. cerevisiae deletion strains, locus YPL241C, strain CIN2, active compounds read low
[17] = S. cerevisiae deletion strains, locus YAL013W, strain DEP1, active compounds read low
[18] = S. cerevisiae deletion strains, locus YJR075W, strain HOC1, active compounds read low
[19] = S. cerevisiae deletion strains, locus YHR030C, strain SLT2, active compounds read low

Compound `NC(=NCc1ccc(Cl)c(Cl)c1)NC(=O)c1nc(Cl)c(N)nc1N` has a normalized growth [1] of 1.01, a normalized growth [2] of 0.999 and a normalized growth [3] of 0.992. It also gave a normalized growth [4] of 1.01, a normalized growth [5] of 1.01 and a normalized growth [6] of 0.993. The normalized growth [7] was 0.995, the normalized growth [8] was 1.02 and the normalized growth [9] was 1.03. The normalized growth [10] was 1.03, the normalized growth [11] was 0.966 and the normalized growth [12] was 1.01.
`CC(=O)OCC1=C(C(=O)O)N2C(=O)[C@@H](NC(=O)CCC[C@@H](N)C(=O)O)[C@H]2SC1` gave a normalized growth [1] of 0.993, a normalized growth [2] of 1 and a normalized growth [13] of 1.01. The normalized growth [3] was 1.03, the normalized growth [4] was 1.02 and the normalized growth [14] was 0.993. For the same compound, the normalized growth [6] was 0.997, the normalized growth (S. cerevisiae deletion strains, locus YNL128W, strain TEP1, active compounds read low) was 0.98 and the normalized growth [8] was 1.01. It also gave a normalized growth [9] of 1.02, a normalized growth [10] of 1.03 and a normalized growth [12] of 1.04. The normalized growth [15] was 1.01 and the normalized growth [16] was 1.
With `c1ccc2c(c1)[I+]c1ccccc1-2` the normalized growth [17] was 0.513 (active), the normalized growth [1] was 1.05 and the normalized growth [2] was 0.63 (active). For the same compound, the normalized growth [3] was 0.302 (active), the normalized growth [4] was 1.02 and the normalized growth [18] was 0.429 (active). For the same compound, the normalized growth [8] was 1.03, the normalized growth [9] was 0.958 and the normalized growth [10] was 0.892 (active). For the same compound, the normalized growth [12] was 0.569 (active) and the normalized growth [16] was 0.517 (active).
For `O=C(Oc1ccc(Cl)cc1Cl)c1c(Cl)cccc1Cl`, the normalized growth [17] was 0.946, the normalized growth (S. cerevisiae deletion strains, locus YBR229C, strain ROT2, active compounds read low) was 0.981 and the normalized growth (S. cerevisiae deletion strains, locus YDL101C, strain DUN1, active compounds read low) was 0.979. For the same compound, the normalized growth [13] was 0.882, the normalized growth (S. cerevisiae deletion strains, locus YEL061C, strain CIN8, active compounds read low) was 0.997 and the normalized growth [14] was 0.965. For the same compound, the normalized growth [19] was 0.681 (active), the normalized growth (S. cerevisiae deletion strains, locus YHR087W, strain rtc3, active compounds read low) was 0.982 and the normalized growth (S. cerevisiae deletion strains, locus YJL187C, strain SWE1, active compounds read low) was 0.967. It also gave a normalized growth (S. cerevisiae deletion strains, locus YJR043C, strain POL32, active compounds read low) of 0.955, a normalized growth [18] of 0.945 and a normalized growth (S. cerevisiae deletion strains, locus YKL190W, strain CNB1, active compounds read low) of 0.969. The normalized growth (S. cerevisiae deletion strains, locus YLR039C, strain RIC1, active compounds read low) was 1.2, the normalized growth (S. cerevisiae deletion strains, locus YLR058C, strain SHM2 (second series), active compounds read low) was 0.989 and the normalized growth (S. cerevisiae deletion strains, locus YLR085C, strain ARP6, active compounds read low) was 0.812. For the same compound, the normalized growth (S. cerevisiae deletion strains, locus YLR262C, strain YPT6, active compounds read low) was 1.2 [resistant] (active), the normalized growth (S. cerevisiae deletion strains, locus YML094W, strain GIM5, active compounds read low) was 0.968 and the normalized growth (S. cerevisiae deletion strains, locus YMR219W, strain ESC1, active compounds read low) was 0.985. It also gave a normalized growth [5] of 0.961, a normalized growth [7] of 0.985 and a normalized growth (S. cerevisiae deletion strains, locus YNL298W, strain CLA4 (second series), active compounds read low) of 0.957. The normalized growth [11] was 0.986, the normalized growth (S. cerevisiae deletion strains, locus YNR030W, strain Alg12, active compounds read low) was 0.939 and the normalized growth [15] was 0.876. The normalized growth [16] was 0.954, the normalized growth (S. cerevisiae deletion strains, locus YPR135W, strain CTF4, active compounds read low) was 0.907 and the normalized growth (S. cerevisiae strains, strain wild type, active compounds read low) was 0.984.
Work on `CC(Oc1ccc(Cl)cc1Cl)C(=O)O` (configuration not stated) yielded a normalized growth [19] of 0.968, a normalized growth (S. cerevisiae deletion strains, locus YHR079C, strain IRE1, active compounds read low) of 0.964 and a normalized growth (S. cerevisiae deletion strains, locus YJL095W, strain BCK1, active compounds read low) of 0.961. It also gave a normalized growth (S. cerevisiae deletion strains, locus YJR066W, strain TOR1, active compounds read low) of 0.898, a normalized growth (S. cerevisiae deletion strains, locus YLR113W, strain HOG1, active compounds read low) of 0.968 and a normalized growth (S. cerevisiae deletion strains, locus YNL183C, strain NPR1, active compounds read low) of 0.896. It also gave a normalized growth (S. cerevisiae deletion strains, locus YOR231W, strain MKK1, active compounds read low) of 0.965 and a normalized growth (S. cerevisiae deletion strains, locus YPL256C, strain CLN2, active compounds read low) of 0.955.
